{
  "source": "the supplement of paper PMC6555819",
  "data": [
    {"test_system": "THRa homodimer (NR concentration 90 nM)", "test": "PBM binding z-score (relative to random genomic background probes); higher = stronger binding; sequences stand for … in GC…GCGATTGACAGCGTAGAATGAAGG", "procedure,_shortened": "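Regression normalization was applied to scanned fluorescence from custom Agilent 4×180K protein-binding microarrays. Before scanning, arrays were incubated 1 h with ligand-free nuclear receptor dimers, and binding was detected with antibodies against each partner (one per run). Binding z-scores use the random background probes as reference.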", "values": [
      {"sequence": "GGAAAGAGGGCATTCGAGTTGATAGCATGGCGAT", "PBM binding z-score": -0.358},
      {"sequence": "CCTACTGGGCCAAGAAAGGTCATTGATTCAGTGA", "PBM binding z-score": 0.419},
      {"sequence": "GCAGACAGTTGAAACGCAGGTAACTCAGGGTGGC", "PBM binding z-score": -0.565},
      {"sequence": "CCGACTGGGGCAAAGCTTACCATACTCAGTACGA", "PBM binding z-score": -0.519},
      {"sequence": "TAGCCTAGGTCAGATCGGGCCAATATACGCTATA", "PBM binding z-score": 0.165},
      {"sequence": "CGTCCGAGGTCAGCAGGTCAGTGAAAGCGACGTG", "PBM binding z-score": 2.53},
      {"sequence": "ATCTCTAGGTAAAAGCTCAGTGAATCCCGAGGAT", "PBM binding z-score": -0.296},
      {"sequence": "GGAACGAGGGCAAGTTGATACCAGAGTTTGATGG", "PBM binding z-score": -0.003},
      {"sequence": "AGAATGAGGTTATTAAGTTCAGGGAATTGCGGTC", "PBM binding z-score": 1.36},
      {"sequence": "GCTAGTTGGTTAGTAAAAGGTCACACACCGGTCG", "PBM binding z-score": 2.08},
      {"sequence": "AATACAGTGTCACTAGGCCAGAGTAGGTACGAAT", "PBM binding z-score": -0.314},
      {"sequence": "GGAACGAGGGCAAGTTGCTAGCAGAGTTTGATGG", "PBM binding z-score": -0.229},
      {"sequence": "ATACCAAGGTGATCGTGAGGTCGTGGATACTAAC", "PBM binding z-score": 2.99},
      {"sequence": "TGTCAAAGTTCAAATGTAACGTAAGTATCCACAC", "PBM binding z-score": -0.283},
      {"sequence": "CCTACTGGGCCAAGGTCATTGTTCAGTCAAAGCA", "PBM binding z-score": 2.72},
      {"sequence": "TCGAGTAGGTTAGTCGGGGCATTTAGCCAACATA", "PBM binding z-score": -0.042},
      {"sequence": "CCGAGTAGGTTATGGGGCTTTCAGGCAACGGTGA", "PBM binding z-score": 0.657},
      {"sequence": "AGAACGAGGGCACGCTGAGTTGATAGGAGAGTAG", "PBM binding z-score": 0.0402},
      {"sequence": "CCGACTGGGGCAAAGGTTACCATTCTCAGTACGA", "PBM binding z-score": -0.246},
      {"sequence": "CCTTACGGGTCACTGACAGATTATAGCATTTGGA", "PBM binding z-score": 0.495},
      {"sequence": "CGTCCAAGGTGAAAGGTCAGTGAAGAGATGACGG", "PBM binding z-score": 1.23},
      {"sequence": "ACAGAAAGGTGAGTGAAGGTAACTCAGCTGGACG", "PBM binding z-score": -0.361},
      {"sequence": "TGTCAAAGTTCAAAGGTAACGGAAGTATCCACAC", "PBM binding z-score": 0.158},
      {"sequence": "ACCGAAAGGTCGAGGTGAGTATAGAGAAAGGGAA", "PBM binding z-score": 0.707},
      {"sequence": "ATCTCTCGGTAAGACTCAGTTCAGTGAAGAACGC", "PBM binding z-score": 1.17},
      {"sequence": "CCTTACGGGTCAAGATTATAGCACGGGTGGTACG", "PBM binding z-score": 0.000143},
      {"sequence": "ATCTCTAGGTAACCAAGTTAAGTGAATGCCGAAC", "PBM binding z-score": 0.542},
      {"sequence": "GATACAGGCTCAAGGCCAGAGTACGCGTATTGAT", "PBM binding z-score": -0.602},
      {"sequence": "GCAAGCAGGCCATTTGGGTCACTCAATGACGGGC", "PBM binding z-score": 0.53},
      {"sequence": "AGAATGAGGTTATACGTCGATCAGGGAAGAAAGT", "PBM binding z-score": 0.495},
      {"sequence": "TATACAGGTTCAAAGGCCAGAGTACGAATGTCGA", "PBM binding z-score": -0.0522},
      {"sequence": "ACTAGCAGGCGAAGTTTGGGTCACTCAAACAAAG", "PBM binding z-score": 0.813},
      {"sequence": "ATTTCTAGGTAAGACTCAGTTCAGTGAAGAACGC", "PBM binding z-score": 0.851},
      {"sequence": "GCTATTGGTTGAAAGGGCAACCGAATGATTCTCG", "PBM binding z-score": -0.293},
      {"sequence": "CGAACTAGGTCATCCTGGACAGTGAATACATTGA", "PBM binding z-score": 1.35},
      {"sequence": "ATATCTAGGTTAAGGGTCATTCAGGTTGGTTCGC", "PBM binding z-score": 2.49},
      {"sequence": "ATATGTTGGTTAAGGGTCATTCAGGTTGGTTCGC", "PBM binding z-score": 2.24},
      {"sequence": "CAAACTAGGTCAACGGTCAAAGTCGAGCCAACCA", "PBM binding z-score": 1.31},
      {"sequence": "TCTGATAGGTCAACGATGGTCAGCTAATCTGCTA", "PBM binding z-score": -0.296},
      {"sequence": "AGTATGAGGTTATACGTAGATCAGGGAAGAAAGT", "PBM binding z-score": 0.869}
    ]}
  ]
}
